From PubChem BioAssay
Active and inactive are the calls of the source.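 The calls were made as follows, unless noted: active = inhibition at or above 50% at 10 µM; inactive = inhibition below 50%.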

Assays:
[1] = inhibitors of TNFa-induced NFkB p65 translocation, primary screen, imaging, HUVEC, MLSMR starter and 10KST1 sets (AID 438;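 active = inhibition above 20% together with a positive visual image hit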;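 also: compound added about 3h40 before a 20 min TNFalpha stimulation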;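 as to inhibition: signal is the nuclear over cytoplasmic p65 intensity ratio per well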); details: HUVEC TNFa-induced p65 nuclear translocation; cell count: measured here: nuclei count (cytotoxicity indicator), at 2.08 µM; inhibition: at 2 µM, stronger effect = higher value, 0% TNFa-plus-vehicle, 100% no-TNFa wells
[2] = reduction of polyQ htt aggregates in cells – imaging, exon1htt(103Q)mCFP cells, high-content imaging, primary screen (AID 483;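 active = visual image review flags a hit and inhibition of aggregation exceeds 20%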;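 also: compound exposure lasted 3 days before fixation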;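 as to nuclei count: percent of the per-plate median nuclei count of sample wells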); details: exon1htt(103Q)mCFP cell line, aggregate imaging, at 2 µM; inhibition of aggregation: stronger effect = higher value; nuclei count: measured here: cell count, toxicity
[3] = endothelial E-selectin expression blockers – imaging, HUVEC, immunofluorescence, MLSMR starter and 10KST1 sets, primary screen (AID 487;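 active = visually confirmed hit in the image check and inhibition above 20%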;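 as to inhibition: signal is fraction of cell area covered by stained E-selectin grains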;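 as to nuclei count: 100% = median nuclei count of all wells on the same plate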); details: HUVEC TNFalpha-induced E-selectin immunofluorescence imaging, at 2 µM; inhibition: stronger effect = higher value; nuclei count: measured here: cell number, toxicity
[4] = biological target: Voltage-gated potassium channel subunit beta-2 (Rattus norvegicus) (UniProt P62483); experiment: inhibitors of rat Kvbeta2 reductase activity – biochemical, NADPH fluorescence, primary screen (AID 622;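 active = fluorescence slope higher than the sample average by over 3 SD, cut at about -0.22 in these data, passing the limit was not always enough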;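 also: slope of raw intensity against log time taken from 70 to 1610 s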); details: recombinant KvBeta, 4-cyanobenzaldehyde reduction, at 10 µM, stronger effect = higher value
[5] = biological target: Voltage-gated potassium channel subunit beta-2 (Rattus norvegicus) (UniProt P62483); experiment: enhancers of rat Kvbeta2 NADPH turnover – biochemical, NADPH fluorescence, primary screen (AID 623;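 active = NADPH fluorescence slope more negative than the mean of all samples by about 3 SD, 99.7% confidence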;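 also: fluorescence intensity change per second fitted from 20 to 320 s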); details: Recombinant KvBeta, NADPH fluorescence decrease slope, 10 min; at 10 µM; stronger effect = lower value
[6] = biological target: Alpha-2C adrenergic receptor (Homo sapiens) (UniProt P18825); experiment: compounds altering alpha2C-coupled GIRK flux – cell-based, HEK293 alpha2C/GIRK1/2, thallium flux, primary screen (AID 624;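 active = fluorescence slope after compound addition differing from the mean of all screened samples at 99.7% confidence, in either direction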;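 also: slope of fluorescence ratio to pre-addition baseline per second over 15 to 24 s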); details: thallium flux BTC fluorescence, at 10 µM, actives lie on both sides
[7] = blockers of RIG-like receptor reporter activation – cell-based, Sendai virus stimulus, luciferase, 10K MLSCN set, TLR/RLR signaling modifier project, primary screen (AID 602276); details: HEK293 RL24 IRF3 luciferase reporter, at 10 µM, stronger effect = higher value;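 also: firefly luciferase from ISG56 promoter only with Renilla not read in this screen; 0% = Sendai virus plus DMSO and 100% = medium plus DMSO without virus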
[8] = TLR3 IRF3 reporter activation blockers – cell-based, poly I:C stimulus, luciferase, 10K MLSCN set, primary screen (AID 602277;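 active = inhibition of the reporter signal at or above 50%; inactive = inhibition below 50%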); details: HEK293-TLR3 RL24 IRF3 luciferase reporter, at 10 µM, stronger effect = higher value

Alpha-2C adrenergic receptor (Homo sapiens), sequence (P18825 whole entry, looked up): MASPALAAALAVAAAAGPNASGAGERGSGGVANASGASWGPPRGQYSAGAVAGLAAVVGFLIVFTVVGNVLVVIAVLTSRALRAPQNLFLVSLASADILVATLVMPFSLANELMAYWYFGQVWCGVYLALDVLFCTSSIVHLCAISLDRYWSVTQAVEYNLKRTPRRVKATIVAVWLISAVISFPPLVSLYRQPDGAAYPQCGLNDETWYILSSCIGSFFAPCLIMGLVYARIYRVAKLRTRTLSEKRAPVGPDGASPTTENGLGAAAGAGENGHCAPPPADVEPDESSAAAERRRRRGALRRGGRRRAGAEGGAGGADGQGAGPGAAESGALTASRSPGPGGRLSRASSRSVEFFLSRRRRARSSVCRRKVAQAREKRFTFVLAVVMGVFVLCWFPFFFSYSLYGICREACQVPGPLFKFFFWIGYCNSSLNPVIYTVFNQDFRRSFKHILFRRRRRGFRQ
Voltage-gated potassium channel subunit beta-2 (Rattus norvegicus), sequence (P62483 whole entry, looked up): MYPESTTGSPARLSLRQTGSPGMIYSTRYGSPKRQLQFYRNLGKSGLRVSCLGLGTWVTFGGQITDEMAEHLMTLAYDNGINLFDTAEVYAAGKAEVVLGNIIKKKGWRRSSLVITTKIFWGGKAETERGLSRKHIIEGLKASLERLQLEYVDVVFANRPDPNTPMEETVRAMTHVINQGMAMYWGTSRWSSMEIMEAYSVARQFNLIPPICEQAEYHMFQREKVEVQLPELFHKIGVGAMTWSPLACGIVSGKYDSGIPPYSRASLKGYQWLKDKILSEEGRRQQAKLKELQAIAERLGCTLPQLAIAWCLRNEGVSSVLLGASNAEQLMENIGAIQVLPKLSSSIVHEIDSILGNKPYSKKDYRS

SMILES | cell count [1] | inhibition [1] | inhibition of aggregation [2] | nuclei count [2] [%] | inhibition [3] | nuclei count [3] [%] | fluorescence slope [4] | NADPH fluorescence slope [5] | slope [6] | inhibition [7] | inhibition [8]
CN1C(=S)SC(C)(NO)C1(C)C (stereo not drawn) | 446 | 6.5% (inactive) | 7.3% (inactive) | 78.4 | 2.9% (inactive) | 107 | -0.479 (inactive) | -0.000139 (active) | 0.00444 (inactive) | 15.4% (inactive) | 16% (inactive)
CCn1cc(C(=O)NCCC2=CCCCC2)c(=O)c2cc(S(=O)(=O)N(C)C)ccc21 | 458 | -6.1% (inactive) | 38.5% (active) | 79 | -45.7% (inactive) | 93.2 | -0.563 (inactive) | -4.1e-05 (inactive) | 0.00705 (inactive) | 3.13% (inactive) | 17.6% (inactive)
Cc1cc(OCC(=O)N2CCOCC2)cc2oc(=O)c3ccccc3c12 | 352 | 6.7% (inactive) | -9.5% (inactive) | 90.7 | 3.4% (inactive) | 124 | -0.329 (inactive) | 2.7e-05 (inactive) | 0.00625 (inactive) | -4.13% (inactive) | -8.03% (inactive)
NS(=O)(=O)c1ccc(CCNC(=O)CCC2COc3ccccc3O2)cc1 (stereo not drawn) | 535 | -8.3% (inactive) | -5.3% (inactive) | 98.4 | -20.9% (inactive) | 90.3 | -0.564 (inactive) | 3.4e-06 (inactive) | 0.00562 (inactive) | 15.7% (inactive) | 18.3% (inactive)
CCOC(=O)Cn1c(N2CCOCC2)nc2c1c(=O)[nH]c(=O)n2C | 673 | -8.7% (inactive) | -18.2% (inactive) | 118 | -0.1% (inactive) | 107 | -0.415 (inactive) | -6.2e-05 (inactive) | 0.00268 (inactive) | 9.13% (inactive) | 21.5% (inactive)
S=C(NCC1CCCO1)n1nnc2ccccc21 (stereo not drawn) | 718 | -5.9% (inactive) | -2.9% (inactive) | 94.6 | 52% (inactive) | 92.8 | -0.399 (inactive) | 4.6e-05 (inactive) | 0.00794 (inactive) | 12.9% (inactive) | 13.5% (inactive)
CC(C)OC(=O)C1C2C=CC3(CN(Cc4cccs4)C(=O)C13)O2 (stereo not drawn) | 469 | 5% (inactive) | 0.9% (inactive) | 83.9 | -92.4% (inactive) | 111 | -0.533 (inactive) | -1.6e-05 (inactive) | 0.005 (inactive) | 20.6% (inactive) | 32.2% (inactive)
Cc1cc(=O)oc(C)c1C(=O)O | 560 | -13.1% (inactive) | 20.6% (inactive) | 88.5 | -3.9% (inactive) | 114 | -0.451 (inactive) | -0.000139 (inactive) | 0.00558 (inactive) | 9.47% (inactive) | 25.5% (inactive)
Cc1cc(S(=O)(=O)N2CCN(c3ccccc3C)CC2)ccc1F | 651 | -8.1% (inactive) | -13.5% (inactive) | 103 | -131% (inactive) | 125 | -0.462 (inactive) | 1.6e-05 (inactive) | 0.00665 (inactive) | 14.2% (inactive) | 28.2% (inactive)
COc1ccc(N2C(=O)C3C4C=CC(C4)C3C2=O)nn1 (stereo not drawn) | 719 | -5.5% (inactive) | -9.5% (inactive) | 100 | -182% (inactive) | 142 | -0.44 (inactive) | -0.000108 (inactive) | 0.00628 (inactive) | 11.4% (inactive) | 23.1% (inactive)
Nc1nnc(-c2cn(-c3ccccc3)nc2-c2ccccc2)o1 | 523 | -12.5% (inactive) | -7.1% (inactive) | 90.3 | -16.3% (inactive) | 113 | -0.481 (inactive) | 1.3e-05 (inactive) | 0.00498 (inactive) | -22.2% (inactive) | -23.6% (inactive)
CCOc1ccc(S(=O)(=O)Nc2ccc(Cl)cn2)c(C)c1C | 536 | -35.7% (inactive) | 20.2% (inactive) | 87.4 | -43.3% (inactive) | 101 | -0.475 (inactive) | -3e-05 (inactive) | 0.00637 (inactive) | 4.93% (inactive) | 26.8% (inactive)
O=C(N1CCN(c2ccccc2F)CC1)C12CC3CC(CC(C3)C1)C2 | 242 | 3.4% (inactive) | -2.5% (inactive) | 99.4 | 17.9% (inactive) | 95 | -0.387 (inactive) | 2.5e-05 (inactive) | 0.00709 (inactive) | 7.35% (inactive) | 14.4% (inactive)
NC(=O)CSc1nnc(-c2cnccn2)n1-c1ccccc1 | 625 | 3.8% (inactive) | -10.7% (inactive) | 102 | 19% (inactive) | 94.9 | -0.501 (inactive) | -4.9e-05 (inactive) | 0.0054 (inactive) | 20.2% (inactive) | 20.8% (inactive)
Cc1ccc(Nc2cc(-n3nc(C)cc3C)ncn2)cc1 | 378 | 5.2% (inactive) | -9.7% (inactive) | 99.7 | -14.1% (inactive) | 101 | -0.442 (inactive) | -3.4e-05 (inactive) | 0.00717 (inactive) | -0.371% (inactive) | -15.8% (inactive)
O=C(NCCSCc1ccco1)Nc1cccc(Cl)c1 | 502 | 3.6% (inactive) | -7.7% (inactive) | 99.9 | -67.4% (inactive) | 115 | -0.673 (inactive) | 1.6e-05 (inactive) | 0.0115 (inactive) | 2.33% (inactive) | -54.8% (inactive)
CC(=O)c1ccc(NC(=O)CCc2c(C)nc3ncnn3c2C)cc1 | 363 | 0% (inactive) | 11.4% (inactive) | 103 | -31.1% (inactive) | 113 | -0.498 (inactive) | -2.9e-05 (inactive) | 0.00573 (inactive) | -9.29% (inactive) | -11.6% (inactive)
CC1CCCN(C(=O)CN2CCN(C(=O)c3ccco3)CC2)C1 (stereo not drawn) | 238 | 0.4% (inactive) | 20.8% (inactive) | 76 | -18.8% (inactive) | 152 | -0.596 (inactive) | -6.2e-05 (inactive) | 0.00367 (inactive) | 7.97% (inactive) | 14.7% (inactive)
CC1CN(c2nc3ccccc3nc2C(C#N)C(=O)OC2CCCCC2)CC(C)O1 (stereo not drawn) | 382 | -6.2% (inactive) | -28.8% (inactive) | 116 | -12.3% (inactive) | 111 | -0.364 (inactive) | 2.4e-05 (inactive) | 0.0019 (active) | 15.1% (inactive) | 22.4% (inactive)
CCOC(=O)N1CCN(Cc2nc3c(c(=O)n(C)c(=O)n3C)n2Cc2ccc(F)cc2)CC1 | 697 | 0.3% (inactive) | -1.6% (inactive) | 91.7 | -23.4% (inactive) | 123 | -0.557 (inactive) | -3.3e-05 (inactive) | 0.00745 (inactive) | 16.7% (inactive) | 39.9% (inactive)
Cc1ccccc1C(=O)NC1CCN(Cc2nnnn2Cc2ccccc2)CC1 | 551 | -30.6% (inactive) | -10.9% (inactive) | 110 | -36.5% (inactive) | 111 | -0.585 (inactive) | -4.3e-05 (inactive) | 0.00483 (inactive) | 7.81% (inactive) | 19.8% (inactive)
CCOC(=O)N1CCC(n2c(SCC(=O)NCc3ccco3)nc3ccsc3c2=O)CC1 | 729 | 3.4% (inactive) | 2.8% (inactive) | 97.8 | -97.7% (inactive) | 118 | -0.386 (inactive) | -2.9e-05 (inactive) | 0.00588 (inactive) | 4.14% (inactive) | 23.6% (inactive)
O=C(NCCCNC1CCCCC1)c1ccc(/C=N/O)nc1 | 221 | 2% (inactive) | -20.6% (inactive) | 67.6 | -97.6% (inactive) | 108 | -0.62 (inactive) | -1.9e-05 (inactive) | 0.00681 (inactive) | 7.85% (inactive) | 23% (inactive)
O=C1c2ccccc2C(Nc2ccc3nc(-c4cccnc4)[nH]c3c2)N1Cc1ccco1 (stereo not drawn) | 493 | -9.4% (inactive) | 23.2% (inactive) | 90 | -24.3% (inactive) | 93.2 | -0.58 (inactive) | -3.1e-06 (inactive) | 0.00653 (inactive) | -7.53% (inactive) | -13.9% (inactive)
COc1ccc(C)cc1NC(=O)c1nnn(Cc2cccc(F)c2)c1N | 610 | -0.2% (inactive) | 6.4% (inactive) | 100 | -31.3% (inactive) | 127 | -0.513 (inactive) | -2.7e-05 (inactive) | 0.00668 (inactive) | 40.9% (inactive) | 1.2% (inactive)
CC1(C)CN=C(N2CCN(c3ncnc4sc5c(c34)CCCC5)CC2)S1 | 395 | 4.1% (inactive) | -0.4% (inactive) | 80.5 | -28.7% (inactive) | 113 | -0.379 (inactive) | -4.9e-05 (inactive) | 0.0035 (inactive) | 6.95% (inactive) | 5.35% (inactive)
Cc1cc(Nc2ccccc2F)n2ncnc2n1 | 542 | 14.8% (inactive) | -3.9% (inactive) | 137 | -59.1% (inactive) | 111 | -0.566 (inactive) | -2.7e-05 (inactive) | 0.00578 (inactive) | -1.22% (inactive) | 12.8% (inactive)
CCN(CC)c1nc2cc(OC)ccc2cc1C#N | 386 | -7.8% (inactive) | 8.6% (inactive) | 101 | -50.8% (inactive) | 114 | -0.584 (inactive) | -6.9e-06 (inactive) | 0.00563 (inactive) | 12.7% (inactive) | 41% (inactive)
